Measurements: the supplement of paper PMC3334620
Whole data set: some 33,000 sequences, median “E-score (-0.5 to 0.5)” near -0.016, cut for the highest 2% near 0.31. The list comes from a sample in which the highest values are over-represented; it also holds similar and randomly drawn sequences.

target: Cst6 (UniProt P40535); experiment: PBM E-score (8-mer binding enrichment) (E-score (-0.5 to 0.5)); higher = stronger / more preferred TF binding; conditions: protein concentration: 200 nM; construct: GST-DNA-binding domain
Experimental: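 Universal 'all 10-mer' protein binding microarrays (Agilent AMADID 015681) probed with GST-tagged S. cerevisiae TFs (full-length or DBD) made by in vitro transcription/translation (PURExpress), about 100-200 nM. Bound TF was detected with fluorescent anti-GST. Each ungapped 8-mer (which stands for itself and its reverse complement) is scored by the PBM enrichment score (E-score), a modified Wilcoxon-Mann-Whitney statistic from -0.5 to +0.5, computed with the Universal PBM Analysis Suite. Scale: above 0.35 generally sequence-specific binding.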

Sequence of UniProt P40535 (P40535 whole entry, the tested form may be a part): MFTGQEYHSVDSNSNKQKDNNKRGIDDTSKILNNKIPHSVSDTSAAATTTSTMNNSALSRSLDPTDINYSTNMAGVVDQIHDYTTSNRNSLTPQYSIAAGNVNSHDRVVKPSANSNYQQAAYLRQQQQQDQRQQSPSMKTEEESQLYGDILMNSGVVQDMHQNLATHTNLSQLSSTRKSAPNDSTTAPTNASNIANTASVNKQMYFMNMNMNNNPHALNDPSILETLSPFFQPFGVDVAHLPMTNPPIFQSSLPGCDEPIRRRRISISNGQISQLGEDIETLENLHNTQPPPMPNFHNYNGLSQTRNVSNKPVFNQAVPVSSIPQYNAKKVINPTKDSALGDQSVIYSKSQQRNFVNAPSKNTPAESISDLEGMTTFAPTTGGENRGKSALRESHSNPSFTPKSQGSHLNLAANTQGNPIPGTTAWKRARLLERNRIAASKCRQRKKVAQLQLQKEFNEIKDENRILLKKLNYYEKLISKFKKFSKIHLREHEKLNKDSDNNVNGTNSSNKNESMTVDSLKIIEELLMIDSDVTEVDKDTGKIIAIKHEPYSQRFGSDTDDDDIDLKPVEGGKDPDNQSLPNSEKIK

Sequence | PBM E-score
AGTTACGC | 0.0936
AGGCTGGC | -0.195
AATTCAAA | 0.23
CGATGAAC | -0.0118
ACGCGCGC | 0.175
CAAAAGCA | -0.0642
ACAATTAC | 0.249
CTACGTCA | 0.493
TAACCAGA | -0.0457
GTTACGCA | 0.266
CACGGCAC | 0.356
TCACGTCA | 0.49
AAAAATAG | 0.118
GGAGGCGA | -0.154
GATAAGAA | 0.291
AAGTAACG | 0.0219
CCACGGCG | 0.309
ACCACCGA | -0.145
CGATTACA | 0.13
CCGTGACG | 0.417
GATTGCGC | 0.0307
AACCCACC | 0.0456
AGTGATGA | 0.284
TACGTCTA | 0.188
CATACGGC | 0.321

Sequence | PBM E-score
ACTGGGCA | -0.16
CACACGGC | 0.293
AAATTATT | 0.314
CGTGTGAG | 0.0162
GTAATGAC | 0.377
GTTTTAAA | 0.196
CAGCAGTC | -0.258
ACGGCGAC | 0.217
TCTTAAGA | 0.0388
ACGCGAGG | 0.0628
CTCTGAAA | -0.0419
ACCCTGCT | -0.34
AAATAAAG | 0.104
GGGACGAA | -0.214
ATATGTCC | 0.121
CATTGACC | 0.149
TGGGGAAA | 0.0662
AATCATCC | 0.113
AAACAAAA | 0.219
GATAGTAA | 0.14
AGGAGCCT | -0.209
ATTGTTAG | 0.129
GAACAAAA | 0.186
ATGCCACG | 0.00475
GGGCCGCA | -0.0641

Sequence | PBM E-score
AGCGCCGC | 0.309
ACATCACT | 0.401
TAATAAAA | 0.316
TCAGAGGA | -0.193
ACATCATC | 0.462
CGTACGCC | 0.111
ATAATGAC | 0.295
GAGCCTCC | -0.278
AATAATTC | 0.205
AAGTGAAA | 0.193
CACAGTGC | -0.024
ATGACCTC | 0.349
ACATTGCA | -0.0281
GGATATAA | 0.236
AAACGTAA | 0.365
AACACCCA | -0.246
CACCGTCA | 0.314
AGCCGCAA | -0.127
GATGTCAC | 0.448
GGTATTTA | 0.0257
CCGATCTC | -0.145
CTCCTTTA | -0.251
ACTCATTC | 0.103
CTGACGAA | 0.29
AACGTCCA | 0.0436

Sequence | PBM E-score
CATGATAC | 0.251
CGTTCTTC | 0.151
AGGTCTAC | -0.216
CTAATCTA | -0.0326
ACGCCGCT | 0.233
AGTATTTA | 0.171
CTTACGTC | 0.421
AGCCGGGC | -0.185
AGATGTAA | 0.27
GACCTTAA | -0.0362
CCGATGAA | 0.0447
CCGGTAGA | -0.132
ACACGGCA | 0.282
TCGCCAGA | -0.0255
GGAGGCCA | -0.314
CTCAATGA | 0.14
CATAGAGG | -0.0937
GTTTATTA | 0.164
AACGAAAT | 0.156
TCGTCAGA | 0.124
CGTCAGAC | 0.287
GTCCGAGA | 0.0681
CGGACGTC | 0.252
TGACGTCA | 0.5
GATTACGC | 0.329

Sequence | PBM E-score
ATGTCATG | 0.425
CAGTCATC | -0.0341
ACGTACGC | 0.229
ATGACCTA | 0.346
AACGCCGC | 0.361
ATAAATAG | 0.135
GTATATTA | 0.261
CCAAGGCC | -0.19
TAATGATA | 0.387
AGCTGTGA | 0.135
CTGACGCC | 0.119
ATCTGCTG | 0.0566
CCTTCGAG | -0.21
AGAAGTCT | -0.118
CTGATATA | 0.179
ATTTCCAG | 0.0306
CGGCGCGA | 0.35
CGACGTCA | 0.491
CATTCCCG | 0.0388
ATGACGTG | 0.491
GTGAGTTA | 0.0284
GCATCATA | 0.339
CGAAGTTA | 0.11
AAATTCGC | 0.211
ATGTCACC | 0.465

Sequence | PBM E-score
ACGCGTCA | 0.381
TACCTGCA | -0.0618
TATAAGAA | 0.125
ACCTGCGA | -0.26
CTAATATA | 0.302
CCTCATCG | 0.00595
AATCATCT | 0.114
CTCAGTGA | 0.0623
ATTACGCA | 0.398
CCACTTCA | -0.197
ATGGAAAT | 0.122
ACAGGGGA | -0.218
GAGATGCA | -0.071
ACACGTAG | 0.0917
AAGTAAAA | 0.148
TACGTCCA | 0.0953
ATTGATGC | 0.262
CGTATTTA | 0.358
AGAAAGCT | 0.0476
GTCACTGA | 0.281
GAACGTAA | 0.277
AACAATAC | 0.156
CTGGAGCA | -0.0734
AGACGTAG | -0.133
AGTCCCCC | -0.43

Sequence | PBM E-score
TAACGAAA | 0.27
CAACAGCC | 0.153
TTATTAAA | 0.264
GAACGGCC | -0.183
ATATAAAC | 0.295
CCACGTCG | -0.196
TCATTGCA | 0.321
AATGATAC | 0.316
ACACCAAA | 0.212
ATTCCAAA | 0.118
CTGTAATA | 0.108
ACCCATGG | -0.144
AAGTGACT | 0.024
CCGTCAAG | -0.129
ACACGTAC | -0.0236
AACGTCCC | -0.173
ACACGTAT | 0.238
GTCTTAAC | 0.14
AATATGAG | 0.132
CAGGGCGA | -0.00562
ATAATGAT | 0.334
CAACGTAA | 0.329
CCGTATAA | 0.225
GCACACTA | -0.138
AGAAGTCA | 0.0402

Sequence | PBM E-score
TACATCAA | 0.283
CCCAGGAA | -0.176
ACGTAACC | 0.414
ACACGGCT | 0.266
AAGATTAC | 0.127
AGTCTCCC | -0.308
GCCGTAAA | 0.243
CAGGGTTA | -0.124
AGCTGACT | -0.0426
ACCATGAA | 0.0849
AATAATAA | 0.313
ATGTCGCA | -0.0497
GCGTCAAA | 0.151
GGACGTCA | 0.468
CGCTTGAC | -0.0844
CGATGACA | 0.383
AAGACATA | 0.0804
AGGCGCGA | 0.205
GTGACCTA | 0.192
ATATGATG | 0.333
AGGCTAAC | -0.114
CAATGATG | 0.391
AGCTTTAA | 0.127
ATCCATTG | 0.0328
CAATTACA | 0.223

Sequence | PBM E-score
AGGGGATG | -0.161
GTTGGCTA | -0.0861
CATCATAA | 0.291
ATTCTGAC | 0.181
ATGGCGTC | 0.311
AAGCCGTA | 0.173
ATTCCCGG | 0.041
GCAATTTA | 0.151
ACAACCAG | 0.0122
GTACGTCA | 0.49
CGCACGGC | 0.375
AAGTCACA | 0.119
ATTACGGA | 0.154
CCGCCGCA | 0.0944
GGGCTGTA | -0.256
CGCCGCGA | 0.241
CGTCATGC | 0.472
ACTACCCT | -0.111
CTGCCGTC | 0.0959
